Compound activity as filed in PubChem.
ABHD5 PLIN5 PPI – blocks binding of human ABHD5 to perilipin-5. Q00G26+Q8WTS1. Split G. princeps luciferase complementation, luminescence, 4 h. inhibition, % at 4 µM. 360,000 compounds, 0.78% hits;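 active = inhibition above the mean inhibition across every tested compound plus 3 SD, cut at about 22% in these data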;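 also: 0% = DMSO only wells and the 100% control is not disclosed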
Target sequence (Q00G26 whole entry, looked up): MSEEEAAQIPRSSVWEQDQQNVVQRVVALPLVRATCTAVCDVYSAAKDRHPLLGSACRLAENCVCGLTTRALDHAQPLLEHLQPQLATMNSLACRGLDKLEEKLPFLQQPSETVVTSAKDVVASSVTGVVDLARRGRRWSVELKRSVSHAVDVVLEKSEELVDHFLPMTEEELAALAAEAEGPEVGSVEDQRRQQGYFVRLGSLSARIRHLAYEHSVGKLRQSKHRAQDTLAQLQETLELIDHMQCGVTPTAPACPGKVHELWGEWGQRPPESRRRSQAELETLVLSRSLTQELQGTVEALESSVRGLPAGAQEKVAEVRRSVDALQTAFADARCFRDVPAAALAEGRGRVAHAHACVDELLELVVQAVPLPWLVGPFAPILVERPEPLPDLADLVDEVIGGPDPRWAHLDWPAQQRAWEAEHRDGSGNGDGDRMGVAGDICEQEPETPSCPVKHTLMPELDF
Target sequence (Q8WTS1 whole entry, looked up): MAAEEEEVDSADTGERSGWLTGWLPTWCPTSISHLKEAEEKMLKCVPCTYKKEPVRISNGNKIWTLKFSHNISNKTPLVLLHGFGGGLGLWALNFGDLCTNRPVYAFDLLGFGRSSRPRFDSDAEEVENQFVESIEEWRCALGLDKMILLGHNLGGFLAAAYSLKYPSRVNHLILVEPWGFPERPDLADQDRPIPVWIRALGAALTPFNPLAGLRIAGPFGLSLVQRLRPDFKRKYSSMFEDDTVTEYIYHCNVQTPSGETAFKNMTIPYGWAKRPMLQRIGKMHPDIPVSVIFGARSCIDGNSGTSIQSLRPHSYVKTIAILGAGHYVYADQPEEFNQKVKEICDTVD
Platelet DG rel – platelet dense granule release activity. human platelet-rich plasma, SFLLRN dense granule ATP release, luminescence. inhibition, %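 (compounds screened at 7.5 µM in platelet-rich plasma)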. 300,000 compounds, 0.22% hits;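 active = mean replicate score, as percent of positive control, at or above 50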
Granule exo inh – lytic granule exocytosis inhibition; AID 651702; 360,000 compounds, 0.66% hits; TALL-104 LAMP-1 surface exposure, flow cytometry; cells stimulated with thapsigargin and PMA; inhibition, % at 10 µM;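 active = inhibition above about 55%, limit read from the data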
Rce1 inh – inhibitors of yeast Ras-converting enzyme. Q03530. yeast membranes, quenched prenylated peptide cleavage fluorescence. calls only. 290,000 compounds, 0.27% hits. AID 2563;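 active = fall in fluorescence gain of 50% or more versus controls, with final raw signal at or below 3038400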;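 also: plate controls were neutral control wells for no effect and wells lacking membranes for full effect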
PfM18AAP inh – PfM18AAP enzyme inhibition | AID 1822 | 290,000 compounds, 1.2% hits | recombinant PfM18AAP, H-Glu-NHMec fluorogenic cleavage | inhibition, % at 7.35 µM;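 active = inhibition above the campaign mean inhibition over all tested compounds plus 3 SD, cut at about 28% in these data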;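 also: 0% = plate median of test compound wells and 100% = 2 mM ZnCl2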
The depositor's hits bear a star; i = inactive; nt = not tested or not shown; + = active, no number. This is a sample that favours compounds with a hit; in the whole collection about 2.6% have one here.

SMILES	ABHD5 PLIN5 PPI	Platelet DG rel	Granule exo inh	Rce1 inh	PfM18AAP inh
COc1nnc(-c2ccc(C)c(S(=O)(=O)NCC3CCCO3)c2)c2ccccc12 (configuration not stated)	0	1	-1	i	3
COc1ccc(-c2nc3ccc(C)cn3c2NCc2ccccc2)cc1SC1CCCCC1	-3	17	65*	i	nt
O=C(Cn1ccc2ccccc21)Nc1ccc2c(c1)OCO2	-2	3	-3	i	7
COCCn1c(SCC#N)nnc1-c1ccccc1	5	1	-1	i	-2
COc1cccc(-c2ccc(-c3noc(-c4ccccc4F)n3)c(OC)n2)c1	2	2	-4	+	-5
CCn1cc(C(=O)O)c(=O)c2cc(F)c(N3CCN(C(=S)Nc4ccccc4OC)CC3)cc21	-8	0	1	i	-9
COc1ccc(C(C(=O)NCc2ccccc2)N(Cc2ccco2)C(=O)c2snc(C(N)=O)c2N)cc1OC (configuration not stated)	8	3	56*	i	-3
CN1c2ccccc2Sc2cc(N)ccc21	15	-1	24	i	37*
CCc1ccc(C(=O)CSc2n[nH]c(C)n2)cc1	-7	-1	0	i	4
O=C(O)c1cn(-c2ccccc2)nc1C(=O)O	11	-12	-1	i	-5
CC(CN1CCC(O)CC1)c1ccccc1 (configuration not stated)	3	-9	3	i	-4
O=C(Nc1ccc(NC(=O)N2CCN(c3ccccc3O)CC2)cc1)N1CCN(c2ccccc2O)CC1	1	0	3	i	29*
O=C(NCc1ccco1)c1ccc(COc2ccccc2Cl)cc1	7	7	0	i	6
COc1ccc(-n2nnnc2SCC(=O)NNC(=O)c2ccc([N+](=O)[O-])cc2)cc1	1	13	17	i	4
CSc1nc(SCC(N)=O)c2c3c(sc2n1)CN(C)CC3	13	0	-1	i	6
O=C(Nc1ccccc1-c1nc2ccccc2[nH]1)c1ccc(N2C(=O)CCC2=O)cc1	0	8	7	+	-6
O=C(CSc1nnc(-c2ccco2)o1)NC(=O)C1COc2ccccc2O1 (configuration not stated)	2	2	-2	i	-2
Cc1ccc(NC(=O)COc2ccccc2C(=O)NCCc2ccccc2)cc1	3	0	16	i	3
O=C(NCc1ccccc1)c1ccc2nc(-c3ccco3)c(-c3ccco3)nc2c1	24*	-2	-1	i	14
CC(c1ccccc1)C1C(C#N)=C(N)OC2=C1C(=O)CC(C)(C)C2 (configuration not stated)	-4	12	75*	nt	4
COc1cccc(/C=N/NC(=S)NCCc2ccccc2)c1	-8	1	58*	i	0
CCCn1c(COc2ccccc2)nc2ccccc21	4	3	-4	i	5
CC(C)(C)c1cc(CCC(=O)NN)cc(C(C)(C)C)c1O	3	-2	-5	i	-6
O=C(Nc1ccccc1F)c1oc2ccccc2c1NC(=O)C1CC1	-4	-4	2	i	-5
COc1ccccc1C(=O)NC(=S)Nc1ccc(NC(=O)c2ccco2)cc1	0	10	68*	i	-5
SMILES	ABHD5 PLIN5 PPI	Platelet DG rel	Granule exo inh	Rce1 inh	PfM18AAP inh
COc1ccc(C(=O)NCc2nnc(SCC(=O)Nc3cc(C)on3)o2)cc1OC	-1	2	-2	nt	30*
CCOC(=O)c1c(NC(=O)CCl)sc(CN(C)C)c1-c1ccccc1	2	1	-2	i	-4
CC(=O)N(c1ccc2oc(=O)sc2c1)S(=O)(=O)c1ccccc1	8	19	-2	i	29*
CCOC(=O)C1=C(C)NC(C)=C(C(=O)OCC)C1C	9	-1	-3	i	-2
O=C(Nc1ccc(Cl)c(Cl)c1)Nc1cc(S(=O)(=O)N2CCOCC2)ccc1N1CCCC1	-1	7	2	i	-2
COC1(OC)C(/C=C/c2ccc(C)cc2)C(C#N)(C#N)C1(OC)OC (configuration not stated)	22*	6	-1	i	-2
C=CCOc1ccc(/C=C/C(=O)OCC(=O)NCc2cccc(OC)c2)cc1	13	nt	3	nt	nt
Cn1c2ccccc2c2ccc3c(c21)C(=O)C=CC3=O	6	nt	106*	nt	nt
N=C1/C(=C\c2ccc(OC(=O)c3ccco3)cc2)C(=O)N=C2SC(N3CCCCC3)=NN12	1	-1	1	i	6
CC(C)OC(=O)c1c(N)n(CCCN2CCOCC2)c2nc3ccccc3nc12	7	-1	-2	+	13
